Measurements: PubChem BioAssay (NCI)
This is part of a sample that, as a whole, favours compounds with a hit. Of some 83,000 tested, about 20% had one in any assay.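 Results are percent growth after 48 hours of single-concentration exposure. 100 means growth as in untreated cells, lower positive values show inhibition; negative values down to -100 show cell death.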 Values without a mark were called inactive. Active and inactive are the calls of the source. Rule for the calls: active = growth percent below 10; inactive = the rest.

Tests used:
Assay in all cases: NCI-60 one-dose screen, 48 h (100 = growth as untreated, 0 = no growth, -100 = all killed)
Conditions in all cases: 10 µM unless noted
SR leukemia = test system: SR leukemia
RPMI-8226 leukemia = test system: RPMI-8226 leukemia
OVCAR-8 ovarian = test system: OVCAR-8 ovarian
OVCAR-5 ovarian = test system: OVCAR-5 ovarian
OVCAR-4 ovarian = test system: OVCAR-4 ovarian
SK-OV-3 ovarian = test system: SK-OV-3 ovarian
IGROV1 ovarian = test system: IGROV1 ovarian
OVCAR-3 ovarian = test system: OVCAR-3 ovarian
NCI/ADR-RES ovarian = test system: NCI/ADR-RES ovarian

| Compound | growth (SR leukemia) | growth (RPMI-8226 leukemia) | growth (OVCAR-8 ovarian) | growth (OVCAR-5 ovarian) | growth (OVCAR-4 ovarian) | growth (SK-OV-3 ovarian) | growth (IGROV1 ovarian) | growth (OVCAR-3 ovarian) | growth (NCI/ADR-RES ovarian) |
| --- | --- | --- | --- | --- | --- | --- | --- | --- | --- |
| Cc1ccc(NC(=O)c2ccc(CN3CCN(C)CC3)cc2)cc1Nc1nc(-c2cccnc2)cs1 | -3.75% (active) | 13.2% | 34.5% | 98.7% | 62.6% | 75.3% | 62.3% | 79.6% | 55.7% |
| CC(C)(C)c1cnc(CSc2cnc(NC(=O)C3CCNCC3)s2)o1 | 0.401% (active) | -8.04% (active) | 5.71% (active) | 14.9% | 9.94% (active) | 6.31% (active) | 9.86% (active) | 20.2% | 53% |
| COc1cccc(Nc2ncnn3ccc(CN4CC[C@@H](N)[C@H](O)C4)c23)c1 | 20.1% | 65.7% | 27.5% | 25.5% | 61% | -41.4% (active) | -19% (active) | 44.1% | 19.4% |
| Cc1ccc(Nc2nccc(N(C)c3ccc4c(C)n(C)nc4c3)n2)cc1S(N)(=O)=O | 18% | 20.8% | 20.4% | 9.38% (active) | 31.3% | -1.9% (active) | 3.2% (active) | 39.9% | 48.5% |
| CN1[C@@H]2CC[C@H]1/C(=C\c1ccccc1)C1=C2[C@@H](c2ccccc2)C(C#N)=C(N)O1 | 61.8% | 55.5% | 84.3% | 84.9% | 73.9% | 84.4% | 93.8% | 97.2% | 90.2% |
| COc1ccc(Cl)c(Nc2nc3ccccc3nc2NS(=O)(=O)c2cccc(NC(=O)C(C)(C)N)c2)c1 | 54.9% | 51.5% | 53.3% | 45.7% | 68% | 4.52% (active) | -16.9% (active) | 36.9% | 52.6% |
| CO[C@@H](C)Cn1c(=O)n(C)c2cnc3ccc(-c4cncc(C(C)(C)O)c4)cc3c21 | -2.77% (active) | -16.8% (active) | -13% (active) | 5.28% (active) | -14.6% (active) | -36.5% (active) | -25.7% (active) | 8.39% (active) | -1.12% (active) |
| COc1ccc(C2OC(c3cc(-c4cc5ccccc5o4)nn3-c3ccccc3)=NN2C(C)=O)cc1 (configuration not stated) | 93.1% | 101% | 99.5% | 94% | 96.3% | 103% | 89.4% | 95.3% | 92.2% |
| C#Cc1cccc(Nc2ncnc3cc(OC)c(OCCCCCCC(=O)NO)cc23)c1 | 1.46% (active) | -14.9% (active) | -21.5% (active) | -8.42% (active) | 6.28% (active) | -58.2% (active) | -41.3% (active) | -19.9% (active) | 14.4% |
| Cc1cc(Nc2cc(N3CCN(C)CC3)nc(/C=C/c3ccccc3)n2)n[nH]1 | -13.6% (active) | 28.3% | 36.1% | 13.2% | 41% | 3.69% (active) | -30.7% (active) | 43.8% | 15.7% |
| O=C(Cc1ccc(/C=C/C(=O)c2ncc[nH]2)cc1)Nc1ccc(S(F)(F)(F)(F)F)cc1 | 4.88% (active) | -17.6% (active) | 88.2% | 86.8% | 93.2% | 101% | 52.8% | 80.3% | 97.2% |
| Cc1c(Cn2c(C)nc3c(C(=O)O)cc(N4CCOCC4)cc32)cccc1C(F)(F)F | 75.7% | 104% | 92.1% | 101% | 96.2% | 96% | 114% | 87.2% | 62.1% |
| COc1cc2c(cc1OCCCCCN1CCN(c3ncnc4ccccc34)CC1)N=CC1CCCN1C2=O (configuration not stated) | 0.841% (active) | -35.6% (active) | 1.28% (active) | 23.8% | -3.06% (active) | 19.5% | -38.4% (active) | 1.46% (active) | 12.8% |
| Nc1ncnc2c1c(-c1cccc(OCc3ccccc3)c1)cn2C1CC(CN2CCC2)C1 (configuration not stated) | -17.7% (active) | -24% (active) | 34.9% | 36% | 57.4% | 40.2% | 22.4% | 58.8% | 35.4% |
| NC[C@@](O)(c1ccc(Cl)cc1)c1ccc(-c2cn[nH]c2)cc1 | 0.545% (active) | 19.1% | 29.1% | 18.8% | 16.9% | 20% | -18% (active) | 52.4% | 40.9% |
| CCCCCCCC12Cc3ccccc3C1=Nc1c(c3ccccc3n1C)C2=O (configuration not stated) | 82.6% | 91.8% | 85.2% | 86.5% | 97.4% | 81.6% | 69.5% | 92.9% | 94.2% |
| CCOc1ccc(N=C(C)Nc2ccc(OCC)cc2)cc1 | 84.5% | 116% | 106% | 104% | 104% | 121% | 106% | 133% | 101% |
| Cc1nc(Nc2n[nH]c3c2CN(C(=O)N[C@H](CN(C)C)c2ccccc2)C3(C)C)c2sccc2n1 | -12.1% (active) | -35.2% (active) | -26.3% (active) | -2.55% (active) | -12% (active) | -26.8% (active) | -17.9% (active) | 8.31% (active) | 40.3% |
| CCc1cc2c(cc1N1CCC(N3CCOCC3)CC1)C(C)(C)c1[nH]c3cc(C#N)ccc3c1C2=O | -3.84% (active) | 15.7% | -11.3% (active) | -8.72% (active) | -50.9% (active) | -22.5% (active) | -41.6% (active) | 4.44% (active) | -1.18% (active) |

| Compound | growth (SR leukemia) | growth (RPMI-8226 leukemia) | growth (OVCAR-8 ovarian) | growth (OVCAR-5 ovarian) | growth (OVCAR-4 ovarian) | growth (SK-OV-3 ovarian) | growth (IGROV1 ovarian) | growth (OVCAR-3 ovarian) | growth (NCI/ADR-RES ovarian) |
| --- | --- | --- | --- | --- | --- | --- | --- | --- | --- |
| O=C(Nc1cnn2ccc(N3CCC[C@@H]3c3cc(F)ccc3F)nc12)N1CC[C@H](O)C1 | 72.1% | 91.1% | 80.4% | 114% | 117% | 79.6% | 105% | 99.9% | 97% |
| C=CC(=O)Nc1cccc(Oc2nc(Nc3ccc(N4CCN(C)CC4)cc3)nc3ccsc23)c1 | -23.5% (active) | -29.8% (active) | -38.8% (active) | 8.45% (active) | -63.6% (active) | -2.6% (active) | -69.9% (active) | -80.7% (active) | -3.05% (active) |
| Cc1nc2cc(-c3nn(C(C)C)c4ncnc(N)c34)ccc2o1 | -0.778% (active) | -9.63% (active) | -29.1% (active) | -11.3% (active) | -27.4% (active) | -40.9% (active) | -39% (active) | 2.45% (active) | -22.5% (active) |
| CC(C)(C)c1nc(-c2cccc(NS(=O)(=O)c3c(F)cccc3F)c2F)c(-c2ccnc(N)n2)s1 | 50.4% | 75.5% | 94.7% | 41.1% | 114% | 71.9% | 64.5% | 103% | 95.5% |
| CCOc1cc2ncc(C#N)c(Nc3ccc(OCc4ccccn4)c(Cl)c3)c2cc1NC(=O)/C=C/CN(C)C | -6.61% (active) | -7.58% (active) | -7.74% (active) | 9.55% (active) | -73.6% (active) | -10.6% (active) | -62.5% (active) | 47.5% | -10.8% (active) |
| CNC(=O)c1nn(C)c2c1C(C)(C)Cc1cnc(Nc3ccc(N4CCN(C)CC4)cc3)nc1-2 | -1.85% (active) | 0.421% (active) | 8.9% (active) | 9.13% (active) | 12.9% | -16.9% (active) | 2.47% (active) | 20.7% | 9.88% (active) |
| COc1ccc(S(=O)(=O)N(C(C)=O)c2ccccc2/C=C/c2cc[n+]([O-])cc2)cc1 | 16.4% | 22.2% | 14.9% | 35.4% | 42.4% | 6.17% (active) | 24.5% | 28.2% | 17.5% |
| Cn1cnc(-c2cc3nccc(Oc4ccc(NC(=S)NC(=O)Cc5ccccc5)cc4F)c3s2)c1 | 69.3% | 54.9% | 75.9% | 111% | 86.7% | 82.6% | 95.4% | 80.5% | 96% |
| CO[C@H]1C[C@@H]2CC[C@@H](C)[C@@](O)(O2)C(=O)C(=O)N2CCCC[C@H]2C(=O)O[C@H]([C@H](C)C[C@@H]2CC[C@@H](OC(=O)C(C)(CO)CO)[C@H](OC)C2)CC(=O)[C@H](C)/C=C(\C)[C@@H](O)[C@@H](OC)C(=O)[C@H](C)C[C@H](C)\C=C/C=C/C=C/1C | 3.69% (active) | 11.4% | 22.3% | 47.1% | 28.2% | 20.4% | 11.4% | 33.5% | 45.9% |
| CNc1ncc2cc(-c3cc(NC(=O)NCCC(C)(C)C)c(F)cc3C)c(C)nc2n1 | 17.7% | 21% | 27% | 6.28% (active) | 33.2% | -26% (active) | -10.2% (active) | 54.5% | 24.7% |
| COc1cc(Nc2ncc(F)c(Nc3ccc4c(n3)N(COP(=O)(O)O)C(=O)C(C)(C)O4)n2)cc(OC)c1OC | 21.6% | 46.4% | 28.7% | 17.6% | 44.1% | -41.4% (active) | -17.6% (active) | 43.4% | 20.5% |
| CO[C@@H](C(=O)N1Cc2[nH]nc(NC(=O)c3ccc(N4CCN(C)CC4)cc3)c2C1)c1ccccc1 | -1.07% (active) | 44% | 5.58% (active) | 4.9% (active) | 9.35% (active) | 7.44% (active) | -16.1% (active) | 40.6% | 81.7% |
| Cn1cc(-c2cnn3c(N)c(Br)c([C@@H]4CCCNC4)nc23)cn1 | 4.1% (active) | 24.3% | 50.8% | 56.9% | 61.2% | 38.1% | 36.9% | 59.8% | 51.5% |
| Cc1cnc(NC(=O)Nc2cc(Br)c(C)cc2OC[C@@H]2CNCCO2)cn1 | -18.5% (active) | 13% | 1.6% (active) | 36.6% | 45.6% | 32% | 30.5% | 22.2% | 7.93% (active) |
| CC(C)c1cc(CNc2nc(Nc3cc(C4CC4)[nH]n3)cc(N3CCN(C)CC3)n2)on1 | -5.3% (active) | -13.3% (active) | 6.51% (active) | 18.5% | -8.07% (active) | 0.435% (active) | 8.34% (active) | 15.5% | 39.2% |
| CCNCCNc1cc(-c2ccc(Cl)c(Cl)c2)c(C#N)c2nc3ccccc3n12 | -30.9% (active) | -39.2% (active) | -66% (active) | -76% (active) | -78.4% (active) | -94.1% (active) | -70.7% (active) | -94% (active) | -73.4% (active) |
| COCCOc1cnc2ccn([C@H](C)c3nnc4c(F)cc(-c5cnn(C)c5)cn34)c(=O)c2c1 | 84% | 78.8% | 86.9% | 31.5% | 88.4% | 82.4% | 66.3% | 102% | 91.3% |
| Cc1cccc(C)c1N1C(c2ccccc2)=NNC12C=CC(=O)c1c(O)cccc12 (configuration not stated) | 56.9% | 75.6% | 69.6% | 90.8% | 70.5% | 86% | 83.3% | 51.7% | 70.3% |
| O=C(NC[C@H](O)CO)c1ccncc1Nc1ccc(I)cc1F | 57.2% | 74.6% | 66.9% | 7.42% (active) | 41.4% | 33.8% | 16.3% | 83.7% | 58.7% |
